{"source": "PubChem BioAssay (NCATS)", "note": "Inconclusive results are not listed. A call without a number means that no potency is given here. Active and inactive are the calls of the source. The call rests on the fitted dose curve; in most records, active means well fitted activation curve with a large enough effect; inconclusive means small, poorly fitted or top-dose-only effect; inactive means flat fitted curve, though single readings scatter. Potency means the concentration at half of the fitted maximal effect.", "data": [{"biological_target": "D(1A) dopamine receptor (Homo sapiens) (UniProt P21728)", "sequence (P21728 whole entry, looked up)": "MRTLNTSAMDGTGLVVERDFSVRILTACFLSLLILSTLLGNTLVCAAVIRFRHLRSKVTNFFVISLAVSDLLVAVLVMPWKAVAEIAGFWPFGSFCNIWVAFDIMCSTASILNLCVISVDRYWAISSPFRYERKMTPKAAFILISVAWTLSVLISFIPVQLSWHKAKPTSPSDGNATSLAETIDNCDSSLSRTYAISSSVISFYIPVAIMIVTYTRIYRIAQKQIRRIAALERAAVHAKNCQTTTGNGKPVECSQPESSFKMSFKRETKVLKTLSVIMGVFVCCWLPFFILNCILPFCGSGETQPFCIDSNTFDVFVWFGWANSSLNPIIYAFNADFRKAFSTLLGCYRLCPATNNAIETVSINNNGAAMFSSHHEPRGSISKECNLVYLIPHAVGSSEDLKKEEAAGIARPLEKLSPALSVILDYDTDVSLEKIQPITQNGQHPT", "assay": "HTS Assay for Allosteric Agonists of the Human D1 Dopamine Receptor: Primary Screen for Agonists (AID 488981)", "conditions": "Inducible HEK293 T-REx D1 cells, calcium-flux fluorescence, 180 s kinetic; series mostly up to 41.8 µM", "from_the_text": "Dopamine receptors (DARs) are involved in the etiology and/or therapy of a number of neuropsychiatric and endocrine disorders. For instance, all receptor-based antiparkinsonian drugs work via stimulating the […] DAR subtype whereas all FDA-approved antipsychotic agents are antagonists of this receptor. […] There are three different types of allosteric modulators that we are seeking, two of which will stimulate or augment receptor signaling, allosteric agonists and potentiators, while the third, allosteric antagonists, will attenuate receptor signaling. The present primary screening assay measures compound agonism by tracking calcium flux in a […], inducible Hek293 Trex D1 cell line.\nFreshly passaged cells are plated in 1536 well black, clear bottom plates at a density of 4000 cells/well in 3 ul of complete media containing 1x tetracycline inducer. After an overnight incubation at 30 C in 5% CO2, cells are loaded with 2 ul of the no wash Calcium Assay Kit (ABD Bioquest) and incubated at room temperature for 30 to 90 minutes. A 10 cycle (1 second/cycle) baseline measurement is taken and then the FDSS online 1536 pintool delivers 23 nl of compound library (as well as dopamine controls) to the plate. The plate is measured for kinetically at 1 cycle/sec for 180 seconds and is considered to be the agonist portion of the assay (eg, compounds which activate a positive calcium response during this portion are flagged as potential agonists). Following the 180 second read, 1 ul of an EC20 of dopamine is delivered by an onboard pipette head. Measurements are taken kinetically for an additional 180 seconds.", "values": [{"smiles": "O=C(CCCN1CCC2(CC1)C(=O)NCN2c1ccccc1)c1ccc(F)cc1", "Potency": "12.6 µM (active)"}, {"smiles": "C=C(C)[C@H]1CN[C@H](C(=O)O)[C@H]1CC(=O)O", "Potency": "inactive"}, {"smiles": "O=c1[nH]oc2c1CCNC2", "Potency": "inactive"}, {"smiles": "O=P1(N(CCCl)CCCl)NCCCO1", "note": "(stereo not given)", "Potency": "inactive"}, {"smiles": "Cc1ncsc1CCCl", "Potency": "inactive"}, {"smiles": "CC(C)(C)NCC(O)c1ccccc1Cl", "note": "(stereo not given)", "Potency": "inactive"}, {"smiles": "O=C(O)CCCc1ccc(N(CCCl)CCCl)cc1", "Potency": "inactive"}, {"smiles": "COc1ccc2c(c1OC)C(=O)O[C@H]2[C@@H]1c2cc3c(cc2CCN1C)OCO3", "Potency": "inactive"}, {"smiles": "CCC1(c2ccc(N)cc2)CCC(=O)NC1=O", "note": "(stereo not given)", "Potency": "inactive"}, {"smiles": "CN1C(=O)CCS(=O)(=O)C1c1ccc(Cl)cc1", "note": "(stereo not given)", "Potency": "inactive"}, {"smiles": "CCCCC/C=C\\C/C=C\\C/C=C\\C/C=C\\CCCC(=O)NCC(=O)O", "Potency": "inactive"}, {"smiles": "NCCc1ccc(O)cc1", "Potency": "inactive"}, {"smiles": "CC(NC(C)(C)C)C(=O)c1cccc(Cl)c1", "note": "(stereo not given)", "Potency": "inactive"}, {"smiles": "CC(C)N(CCC(C(N)=O)(c1ccccc1)c1ccccn1)C(C)C", "note": "(stereo not given)", "Potency": "inactive"}, {"smiles": "CC(C)c1cccc(C(C)C)c1O", "Potency": "inactive"}]}]}
